Screens as filed in PubChem BioAssay.
Shown are actives, neighbours in structure and some others; about 1.2% of the full set was active somewhere.
AMA1-RON2 inh: AMA1-RON2 (P. falciparum) interaction inhibition; AlphaScreen AMA1-biotinylated RON2 peptide binding; Potency, µM (top dose mostly 58.2 µM), most hits filed as inhibitors; 360,000 tested, 0.2% active; note: nearly all actives have a fitted effect of over 45% in size
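AMA1 (3D7) with his tag at 25 nM final met compounds first, then biotinylated RON2 peptide at 25 nM; detection used donor plus acceptor beads, 10 µg/mL apiece, read by AlphaScreen after 30 min at room temperature.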
Giardia FBPA inh: Giardia lamblia aldolase inhibition | purified Giardia FBPA | Potency, µM (series often up to 59.6 µM), most hits filed as inhibitors | 290,000 tested, 0.71% active; note: nearly all actives have a fitted effect of over 55% in size
Target sequence (A8B2U2 whole entry, looked up): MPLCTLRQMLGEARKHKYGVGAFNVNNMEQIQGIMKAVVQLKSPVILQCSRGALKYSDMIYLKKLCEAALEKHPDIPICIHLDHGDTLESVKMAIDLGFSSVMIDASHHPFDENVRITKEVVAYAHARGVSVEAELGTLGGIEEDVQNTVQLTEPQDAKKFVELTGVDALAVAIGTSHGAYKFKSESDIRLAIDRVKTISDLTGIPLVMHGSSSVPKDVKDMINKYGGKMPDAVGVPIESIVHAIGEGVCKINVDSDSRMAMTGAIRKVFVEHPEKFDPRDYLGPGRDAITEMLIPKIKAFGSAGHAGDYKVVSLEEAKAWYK
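40 nM FBPA preincubated 10 min at RT with compound (up to 57.5 uM final), then substrate plus GAPDH/TPI/NAD/arsenate coupling and diaphorase/resazurin added. Fluorescence read after 20 min at RT, 525/598 nm.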
Tb PYK inh: T. brucei pyruvate kinase inhibition; Q57TT1; TbPYK enzyme, Kinase-Glo Plus ATP luminescence, 45 min; Potency, µM (top dose mostly 76.8 µM), actives largely listed as inhibitors; 410,000 tested, 0.12% active; AID 624173; note: nearly all actives have a fitted effect of over 50% in size
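Luminescence from Kinase-Glo Plus, added after a 45-minute room-temperature reaction, served as the end-point read-out. The enzyme and substrate were preincubated with compound before ADP (130 uM final) initiated turnover. Concentration-effect curves came from normalized qHTS data.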
NS1 inh: blocks influenza NS1 protein function; Potency, µM (top dose mostly 46.1 µM); 270,000 tested, 0.4% active; calls by dose curve; note: actives are rising curves; nearly all actives have a fitted effect of over 50% in size
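Recovery from NS1-induced slow growth read by OD600 in budding yeast switched to galactose assay medium (pH 6.0, -URA) at 1:100 dilution. Compound 23 nl per well; the matching strain lacking NS1 serves as control.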
LmPK inhibitor: blocks Leishmania mexicana pyruvate kinase activity. 290,000 tested, 0.37% active. purified LmPK, Kinase-Glo ATP luminescence, 1 h. Q27686. Potency, µM (series often up to 57.5 µM), hits mostly inhibitors
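In 50 mM imidazole pH 7.2 with 7 mM MgCl2, LmPK (0.1 nM) turned over PEP (0.5 mM) and ADP (0.1 mM) for 1 h at room temperature. Luciferase read-out of ATP.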
Flu NS1 inh: influenza NS1 function inhibition validation | shares compounds with NS1 inh | influenza NS1 function cell assay, 15-point titration | activity change, negative = inhibition, % at 32.9 µM | 1,400 tested, under 10 active; calls by dose curve
A number is an active result; n = inactive; u = inconclusive; x = no result shown; ! = not confirmed by another sample; [ ] = dose if it differs, or a comment. Unless noted, calls come from the whole dose curve; as a rule, active = well fitted curve in the direction sought with a large enough effect; inconclusive = small, poorly fitted or top-dose-only effect, or another doubt; inactive = no such curve, though single readings can be large; an effect the other way counts as inactive or inconclusive.

SMILES | AMA1-RON2 inh | Giardia FBPA inh | Tb PYK inh | NS1 inh | LmPK inhibitor | Flu NS1 inh
Cc1cc(C)cc(NC(=O)CCCN2C(=O)COc3ccc(C)cc32)c1 | x | x | n | x | x | x
COc1ccccc1/C=N/NC(=O)c1nnn(-c2nonc2N)c1-c1cccs1 | n | u | n | 2.2µM | n | n
O=C(COc1ccc(Cl)cc1Cl)OCC(=O)N1CCCc2ccccc21 | n | n | n | n | n | x
C/C(=N\Nc1nc2ccc(Cl)cc2o1)c1ccccc1 | n | u | n | 8.9µM | n | u
COc1ccccc1NS(=O)(=O)c1ccc(N/N=C/c2c(C)nn(-c3ccccc3)c2N2CCCC2)c([N+](=O)[O-])c1 | n | n | n | n | n | x
Cc1cc2cc(CN3C(=O)c4ccccc4C3=O)ccc2[nH]1 | n | n | n | u | n | n
CO[C@@H]1/C=C\CC(=O)N[C@@H](C)C(=O)OC[C@@H](OC)[C@H](C)/C=C\CC(=O)OC[C@H]1C | x | n[12.9 µM] | x | x | x | x
CN(Cc1ccccc1)c1ccc(C(CC(N)=O)NC(=O)c2ccc(Br)cc2)cc1[N+](=O)[O-] (stereo unspecified) | n | n | n | 5µM | n | u
Cc1cc2c(c(=O)o1)[C@H](O)[C@H]1O[C@@H]1C2=O | x | n[12.9 µM] | x | x | x | x
COc1ccc(-n2nc(C(=O)N(C)C)nc2-c2ccccc2)cc1 | n | n | n | u | n | n
COc1ccc(OC)c(S(=O)(=O)N2CCCC2C(=O)N2CCc3ccccc3C2)c1 (stereo unspecified) | n | n | n | u | n | u
Cc1nnc(NC2(C(F)(F)F)C(=O)Nc3c2c(=O)n(C)c(=O)n3C)s1 (stereo unspecified) | n | n | n | u | n | n
COc1ccc(-c2nn(-c3ccccc3)cc2/C=C2/SC(=S)N(CCC(=O)O)C2=O)c(C)c1 | n | n | n | 11µM | n | u
O=C(Nc1cccc(F)c1)N1CC2(CCN(C(=O)c3ccco3)CC2)C1 | x | n | n | x | x | x
Cc1cccc2sc(NNC(=O)c3ccc(S(=O)(=O)N4CCCC(C)C4)cc3)nc12 (stereo unspecified) | n | n | u | n | n | x
Cc1cc(NC(=O)/C=C/c2cccc(Cl)c2)n(-c2nc3ccccc3[nH]2)n1 | n | n | n | 1.8µM | n | n
CCCCn1c(C)cc2cc(O)ccc21 | n | u | n | 10µM | n | u
CCC[C@H]1C[C@H](C(=O)NC(C(C)Cl)C2O[C@@H](SC)C(OP(=O)(O)O)[C@@H](O)[C@@H]2O)N(C)C1 (stereo partly specified) | x | n | n | x | x | x
C[C@]12CCC(=O)C=C1CC[C@H]1C2CC[C@@]2(C)[C@@H]1CC[C@]2(C)O (stereo partly specified) | x | x | n | x | x | x
CC(C)(C)N1C(=O)c2ccc(C(=O)Nc3ccc(-c4nc5ccccc5[nH]4)cc3)cc2C1=O | n | n | n | u | n | n
Cc1ccc(-n2cc(-c3ccc([N+](=O)[O-])cc3)[nH]c2=S)c(C)c1 | n | n | n | 6.3µM | n | n
O=C(CCCOc1ccc(Cl)cc1)N1CCOCC1 | n | n | n | 11µM | n | n
O=C(/C=C1\NC2(CCCC2)Cc2ccccc21)C(=O)N/N=C/c1ccc(O)c(O)c1 | u | n | n | 17.8µM | n | n
Cc1cc(C)nc(SCc2n[nH]c(=S)n2C)n1 | n | n | u | n | n | x
COc1cc(C(c2c(C(=O)O)[nH]c3ccccc23)c2c(C(=O)O)[nH]c3ccccc23)ccc1OCc1ccccc1 | n | n | n | 6.3µM | n | n
SMILES | AMA1-RON2 inh | Giardia FBPA inh | Tb PYK inh | NS1 inh | LmPK inhibitor | Flu NS1 inh
O=C(NNC(=O)c1ccc(Br)cc1)c1ccncc1 | n | n | n | u | n | n
CCn1c2ccccc2c2nnc(N3CCN(c4cccc(Cl)c4)CC3)nc21 | x | x | n | x | x | x
Cc1ccc(C(=O)OC[C@H]2O[C@H](Cl)C[C@@H]2OC(=O)c2ccc(C)cc2)cc1 | x | n | x | x | x | x
COC(=O)c1c(NC(=O)CN2CCCC(C)C2)c2c(C)cccc2n1C (stereo unspecified) | n | n | n | 5.01µM | n | n
Cc1cnc(C(=O)OCC(=O)NC(=O)NC(C)C)cn1 | n | n | n | 1.41µM | n | n
O=C(CCc1ccccc1)NNC(=O)CCc1ccccc1 | n | n | n | n | n | x
COc1cc2c(C#N)c(N3CCOCC3)nc(N)c2c(N)n1 | n | u | n | n | n | x
CCOC(=O)N1CCN(S(=O)(=O)c2ccc(C(=O)NNc3nc4c(C)cccc4s3)cc2)CC1 | n | n | u | 10µM | n | u
CCc1cccc(C)c1NC(=O)C(CC)Sc1nncn2c1cc1occc12 (stereo unspecified) | x | x | n | x | x | x
Cc1cc(C)nc(N/N=C/c2ccccc2OCc2ccccc2)n1 | n | n | n | n | n | x
Cc1ccc(CSC2=Nc3ccccc3C3=NC(CCC(=O)NC4CCCCC4)C(=O)N23)cc1 (stereo unspecified) | x | x | n | x | x | x
CCCCc1cc2c(cn1)=C(OC(=O)C1CCCC1)C(C)(OC(=O)CC)C(=O)C=2 (stereo unspecified) | x | n[12.9 µM] | x | x | n[11.5 µM] | x
Cc1cc2ccccc2n1CCNC(=O)c1ccc(S(=O)(=O)N2CCCCC2)cc1 | n | n | n | 11µM | n | n
COc1ccc(COc2cc(-c3cccc(OC)c3)nc3ccc(NC(=O)c4ccc(N(C)C)cc4)cc23)cc1 | n | n | n | 10µM | n | u
Cc1ccc(N2C(=O)CC(=O)NC2=O)cc1Cl | n | n | n | 10µM | n | n
Cc1cc(C)nc(N/N=C/c2ccccc2OCc2cccc(Br)c2)n1 | n | n | n | n | n | x
CCC(C)c1ccc(-n2c(=O)c3ccccc3n3c(=S)[nH]nc23)cc1 (stereo unspecified) | n | n | n | n | n | x
Cc1sc2nc(CN(Cc3cccs3)C(=O)NC3CCCCC3)[nH]c(=O)c2c1C | n | n | n | 0.447µM | n | u
Nc1cccnc1Sc1ccc(Cl)cc1 | n | n | x | n | n | x
CC(=O)OCC(NC(=O)C(C)NC(=O)OC(C)(C)C)C1OC(n2cc(F)c(=O)[nH]c2=O)C(OC(C)=O)C1OC(C)=O (stereo unspecified) | x | n | x | x | x | x
COc1ccc(COc2cc(-c3cccc(OC)c3)nc3ccc(N)cc23)cc1 | n | n | n | 4.47µM | n | n
Cc1cc(-c2csc(NC(=O)c3ccc(=O)n(C)n3)n2)c(C)n1CC1CCCO1 (stereo unspecified) | n | u | u | 20µM | n | n
Cc1nnc(NC(=O)CN2CCN(Cc3c(Cl)cccc3Cl)CC2)s1 | n | n | n | n | n | x
